The values below come from PubChem BioAssay (Tox21).

Each structure is given as a SMILES string. Records with an inconclusive call do not appear. The source made the active and inactive calls. Unless noted, calls follow the shape of the dose curve; as a rule, active = well fitted curve in the direction sought with a large enough effect in the repeat runs; inconclusive = weak or mixed curves; inactive = no such curve, though single readings can be large; an effect the other way counts as inactive or inconclusive.

Experiment [1] can be described thus: A CellTox Green Cytotoxicity Assay to monitor cytotoxicity in HEK293 cells - 32 hour (AID 1224881). Also: nearly all actives have a fitted effect of over 40% in size. Also: potency is read from the fitted curve at half-maximal effect. In short, it runs like this: (§1)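 Cytotoxicity was tracked continuously in HEK293 cells by a DNA-binding dye excluded from viable cells. Compounds were transferred in DMSO 5 h after seeding; fluorescence was recorded at intervals up to 40 h.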
Experiment [2] is described as follows: A CellTox Green Cytotoxicity Assay to monitor cytotoxicity in HepG2 cells - 0 hour (AID 1224882). Also: nearly all actives have a fitted effect of over 35% in size. In short, it runs like this:
(§2)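 Real-time, homogeneous cytotoxicity readout: dead-cell DNA staining by CellTox Green in HepG2 monolayers, fluorescence measured at timed intervals up to 40 h of continuous compound exposure.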

Experiment [3] in a line: qHTS RealTime-Glo MT Cell Viability Assay in HepG2 cells - 16 hour (AID 1224885). Also: nearly all actives have a fitted effect of over 50% in size. An outline of the steps:
(§3)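 Tox21 10K library screened in qHTS format on HepG2 cells carrying RealTime-Glo reagents. Compounds were added after a 5 h preincubation, and the luminescent signal from continuous culture was measured repeatedly during 40 h treatment.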
For orientation: Quantitative high-throughput screening tests each substance at several concentrations.

The nature of experiment [4]: qHTS RealTime-Glo MT Cell Viability Assay in HEK293 cells - 24 hour (AID 1224886). Also: nearly all actives have a fitted effect of over 50% in size. Also: potency is read from the fitted curve at half-maximal effect. In short, it runs like this: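 Luminescence generated by NanoLuc from substrate produced by living HEK293 cells served as the viability signal. Each value reflects the reading at its stated time point during continuous 40 h compound exposure at 37 C.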
The nature of experiment [5]: qHTS RealTime-Glo MT Cell Viability Assay in HEK293 cells - 8 hour (AID 1224887). Also: nearly all actives have a fitted effect of over 50% in size. Also: potency is read from the fitted curve at half-maximal effect. In short, it runs like this:
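Nonlytic bioluminescent viability monitoring. HEK293 at 600 cells/well with reagent; 5 h settle; compound transfer by pintool; plates held at 37 C and read at set time points.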

A short description of experiment [6]: A CellTox Green Cytotoxicity Assay to monitor cytotoxicity in HEK293 cells - 16 hour (AID 1224888). Also: nearly all actives have a fitted effect of over 35% in size. An outline of the steps:
as §1

Experiment [7] can be described thus: A CellTox Green Cytotoxicity Assay to monitor cytotoxicity in HepG2 cells - 8 hour (AID 1224890). Also: nearly all actives have a fitted effect of over 45% in size. An outline of the steps:
as §2

Experiment [8] in a line: qHTS assay to identify small molecule antagonists of the estrogen receptor alpha (ER-alpha) signaling pathway using the BG1 cell line in the presence of 0.1 nM 17-beta-estradiol - cell viability counter screen (AID 1259241). Also: nearly all actives have a fitted effect of over 40% in size. In short, it runs like this:
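VM7Luc4E2 cells (endogenous full-length ER-alpha, 4xERE-luciferase), cultured 5 days in charcoal-stripped serum, exposed to compounds with 0.1 nM 17beta-estradiol (final) for 22 hr at 37C. Viability read in same wells as live-cell protease fluorescence after 30 min.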

Experiment [9] can be described thus: qHTS assay to identify small molecule antagonists of the androgen receptor (AR) signaling pathway using the MDA cell line in the presence of 0.5 nM R1881 - cell viability counter screen (AID 1259242). Also: nearly all actives have a fitted effect of over 45% in size. In short, it runs like this: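 Cytotoxicity toward MDA-kb2 cells is measured by CellTiter-Fluor live-cell protease fluorescence after 16 hr compound exposure at 37C in the presence of 0.5 nM R1881 stimulator.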

Experiment [10] is described as follows: qHTS assay to identify small molecule HDAC inhibitors (AID 1259364). Also: nearly all actives have a fitted effect of over 45% in size. Also: potency is read from the fitted curve at half-maximal effect. In short, it runs like this:
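Homogeneous cell-based luminescent assay of endogenous class I/II HDAC activity; HCT-116 cells, 2 h compound exposure, 30 min HDAC-Glo development at RT.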

A short description of experiment [11]: qHTS assay to identify small molecule agonists of the sonic hedgehog signaling (Shh) pathway - cell viability counter screen (AID 1259366). Also: nearly all actives have a fitted effect of over 50% in size. Also: potency is read from the fitted curve at half-maximal effect. In short, it runs like this:
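NIH/3T3-derived Gli1-Luc reporter cells, 2,000 per well, received compound after 4 h and were treated about 23 h at 37C. Viability measured in the same wells by CellTiter-Fluor fluorescence after 1 h.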

Experiment [12] in a line: qHTS assay to identify small molecule antagonists of the sonic hedgehog signaling (Shh) pathway - cell viability counter screen (AID 1259367). Also: nearly all actives have a fitted effect of over 55% in size. Also: potency is read from the fitted curve at half-maximal effect. An outline of the steps: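 NIH/3T3-derived Gli1-Luc reporter cells, 2,000/well, plated 4 hr before compound addition, then stimulated with conditioned medium for 24 hr at 37C. Viability measured in the same wells by CellTiter-Fluor fluorescence, reagent added at 23 hr for 1 hr.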

Experiment [13] is described as follows: A CellTox Green Cytotoxicity Assay to monitor cytotoxicity in HepG2 cells - 32 hour (AID 1224883). Also: nearly all actives have a fitted effect of over 50% in size. Also: potency is read from the fitted curve at half-maximal effect. In short, it runs like this: as §2
A short description of experiment [14]: A CellTox Green Cytotoxicity Assay to monitor cytotoxicity in HEK293 cells - 8 hour (AID 1224884). Also: nearly all actives have a fitted effect of over 35% in size. An outline of the steps: as §1
Experiment [15] is described as follows: qHTS RealTime-Glo MT Cell Viability Assay in HepG2 cells - 0 hour (AID 1224889). Also: nearly all actives have a fitted effect of over 50% in size. In short, it runs like this: as §3
Experiment [16] can be described thus: qHTS assay to identify small molecule HDAC inhibitors - cell viability counter screen (AID 1259365). An outline of the steps: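 Wild-type HCT-116 cells, 1,500/well, cultured overnight, then compound-treated 2 h at 37 C. Viability measured as ATP luminescence with CellTiter-Glo after 30 min at room temperature.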
Experiment [17] has as its target Estrogen receptor (Homo sapiens) (UniProt P03372). As to the kind of experiment: qHTS assay to identify small molecule antagonists of the estrogen receptor alpha (ER-alpha) signaling pathway using the BG1 cell line in the presence of 0.1 nM 17-beta-estradiol (AID 1259244). Also: nearly all actives have a fitted effect of over 50% in size. In short, it runs like this: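 After 5 days in hormone-depleted medium (charcoal-stripped serum, no phenol red), VM7Luc4E2 cells were seeded, incubated 24 h, then co-treated with compound and 0.1 nM (final) estradiol for 22 h before luminescence detection.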

The nature of experiment [18]: qHTS assay to identify small molecule phospholipidosis (PLD) inducers (AID 1259344; active = well fitted curve in the direction sought with a large enough effect; an effect the other way counts as inactive or inconclusive). An outline of the steps:
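HepG2 cells, 900/well, treated with compound plus LipidTOX Red for 24 h at 37 C; amiodarone positive and DMSO negative controls. Fixed with paraformaldehyde/Hoechst, then high-content imaging scored LipidTOX pit count and integrated intensity per well and per cell.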

Estrogen receptor (Homo sapiens), sequence (P03372 whole entry, looked up): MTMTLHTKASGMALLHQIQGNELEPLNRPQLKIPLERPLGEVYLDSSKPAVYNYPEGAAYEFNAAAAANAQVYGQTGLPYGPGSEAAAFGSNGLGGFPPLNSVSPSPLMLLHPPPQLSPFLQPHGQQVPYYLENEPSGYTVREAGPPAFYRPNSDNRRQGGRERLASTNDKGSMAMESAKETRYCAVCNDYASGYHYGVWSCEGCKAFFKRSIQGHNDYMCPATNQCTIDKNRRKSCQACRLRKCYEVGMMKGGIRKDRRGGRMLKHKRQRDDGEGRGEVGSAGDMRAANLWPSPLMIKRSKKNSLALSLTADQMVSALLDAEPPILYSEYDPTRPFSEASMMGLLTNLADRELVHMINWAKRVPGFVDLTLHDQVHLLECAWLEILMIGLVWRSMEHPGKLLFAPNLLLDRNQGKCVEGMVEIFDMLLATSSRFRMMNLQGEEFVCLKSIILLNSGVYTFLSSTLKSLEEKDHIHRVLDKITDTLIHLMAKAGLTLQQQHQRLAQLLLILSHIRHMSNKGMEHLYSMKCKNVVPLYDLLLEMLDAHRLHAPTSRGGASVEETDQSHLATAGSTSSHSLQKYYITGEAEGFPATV

For `CC1=CC[C@@]23C[C@@H]1C(C)(C)[C@@H]2CC[C@H]3C`, the Potency entry in experiment [1], in experiment [2], in experiment [3], in experiment [4], in experiment [5] and in experiment [6] was “inactive” throughout. Besides, the Potency result in experiment [7], in [8], in [9], in [10], in [11] and in experiment [12] was “inactive” throughout.
On to `CCCOC(=O)c1c(Cl)c(Cl)c(Cl)c(Cl)c1C(=O)OCCC`, for which the Potency result in [1], in experiment [2], in [13], in [14], in experiment [3] and in experiment [4] was “inactive” each time. Besides, the Potency entry in experiment [5], in experiment [6], in [15], in [7], in [8] and in [9] was “inactive” each time. Also, the Potency result in experiment [16], in [11] and in [12] was “inactive” each time.
On to `c1ccc(CNc2ncnc3c2ncn3C2CCCCO2)cc1` (centres undefined), for which the Potency result in experiment [1], in experiment [2], in experiment [13], in experiment [3], in [6] and in [15] was “inactive” each time. In addition, the Potency result in experiment [7], in experiment [8], in [9], in [17], in experiment [16] and in experiment [11] was “inactive” in each case. Also, the Potency entry in [12] was “inactive”.
With `CCO[Si](C)(CCCOCC1CO1)OCC` (centres undefined), the Potency result in experiment [1], in experiment [2], in experiment [13], in experiment [14], in experiment [4] and in experiment [5] was “inactive” in each case. Also, the Potency entry in experiment [6], in experiment [15], in [7], in experiment [8], in experiment [9] and in experiment [17] was “inactive” each time. In addition, the Potency entry in experiment [10], in [16] and in experiment [11] was “inactive” in each case.
In the case of `CN1CCCN(C(c2ccccc2)c2ccc(Cl)cc2)CC1` (centres undefined), the Potency was 26.8 µM (active) in experiment [1], 21.3 µM (active) in experiment [13], 15 µM (active) in [11] and 13.3 µM (active) in experiment [12]. For the same compound, the Potency entry in experiment [2], in [14], in experiment [5], in experiment [6], in experiment [7] and in experiment [17] was “inactive” in each case. Also, the Potency result in experiment [10] and in experiment [16] was “inactive” each time.
With `CC(=O)OCC(=O)[C@@]1(OC(C)=O)[C@@H](C)C[C@H]2[C@@H]3C[C@H](F)C4=CC(=O)C=C[C@]4(C)[C@@]3(F)[C@@H](O)C[C@@]21C`, the Potency entry in experiment [1], in [2], in experiment [13], in experiment [3], in experiment [4] and in experiment [5] was “inactive” in each case. The Potency result in [6], in experiment [7], in experiment [8], in experiment [9], in experiment [16] and in experiment [11] was “inactive” each time. In addition, in [12], the Potency result is “inactive”.
Turning to `CCCCCCCC/C=C\CCCCCCCC(=O)OCCO`, the Potency result in experiment [1], in experiment [2], in experiment [13], in [14], in experiment [4] and in [6] was “inactive” each time. For the same compound, the Potency entry in experiment [7], in experiment [8], in experiment [9], in [17], in [11] and in [12] was “inactive” in each case. Moreover, in experiment [5], the Potency is 57.8 µM (active).
As to `COc1ccc(-c2cc(=S)ss2)cc1`, the Potency result in experiment [1], in experiment [2], in experiment [13], in [3], in [4] and in experiment [6] was “inactive” throughout. Besides, the Potency entry in experiment [15], in [7], in experiment [9], in experiment [17], in experiment [18] and in experiment [11] was “inactive” in each case. The Potency result in [12] is “inactive”. Besides, the Potency in experiment [10] was 11.9 µM (active).
As for `CC(CN(CCN(CC(C)OCCO)CC(C)OCCO)CC(C)OCCO)OCCO` (centres undefined), the Potency entry in experiment [2], in experiment [14], in [3], in experiment [6], in experiment [15] and in [7] was “inactive” throughout. For the same compound, the Potency entry in [8], in [10], in [16], in experiment [11] and in experiment [12] was “inactive” throughout. Further, in [4], the Potency was 23.7 µM (active).
Regarding `Cc1ccc2c(c1)CCCN2`, the Potency entry in [1], in experiment [2], in experiment [13], in experiment [14], in [3] and in experiment [4] was “inactive” throughout. Moreover, the Potency result in experiment [5], in experiment [6], in experiment [15], in experiment [7], in experiment [8] and in experiment [9] was “inactive” each time. For the same compound, the Potency result in experiment [16], in experiment [11] and in [12] was “inactive” throughout.
